# In PubChem BioAssay:
# Where “and” joins values, the source holds several entries; their conditions need not be identical. Equal values may be shown once. More than one record can exist for a structure, and the calls need not agree. Calls of active or inactive are those of the source.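 Rule for the calls, unless noted: active = mean z-score across replicates of 1.96 or higher in either the MELAS or the Rieske mutant cell line; inactive = the rest.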
# Assays:
# [1] = phospholipid biosynthesis inhibitors in animal cells, primary screen, cell-based, LOPAC library, screen 4 (AID 1347384; call rule not given here); conditions: phospholipid biosynthesis inhibition screen, at 10 µM
# [2] = viability rescue of complex I mutant cybrids, primary screen, cell-based, galactose medium, ATP luminescence (AID 1645843;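 active = z-score of at least 1.8 in each of two replicates, scored against plate mean and spread of sample wells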;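 note: positive z means more ATP and so rescue of galactose-driven cybrid death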); conditions: complex I mutant cybrid cells, 72 h, stronger effect = higher value
# [3] = survival rescue of mitochondrial mutant cells in low glucose, primary screen, MELAS cybrids, Rieske KO mouse fibroblasts, CellTiter-Glo (AID 1508586);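 note: z relative to plate mean and SD of compound and empty wells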
# [4] = target: NAD(+) hydrolase SARM1 (Homo sapiens) (UniProt Q6SZW1); assay: SARM1 TIR NADase inhibitors, cell lysate, NAD-Glo luminescence (AID 1508614;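 active = compound whose remaining NAD level is above about 45 nM, limit read from the data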;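 note: higher remaining NAD means stronger inhibition of SARM1 NADase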); conditions: SAM-TIR HEK293T lysate NADase, at 1 µM, stronger effect = higher value
# [5] = target: Mitogen-activated protein kinase 7 (Homo sapiens) (UniProt Q13164); assay: ERK5 transactivation activators in reporter cells, primary screen, cell-based, HTS (AID 1508626;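 active = luciferase signal above three times the same-plate solvent-only control wells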;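 note: luciferase driven by Gal4-ERK5 fusion binding five Gal4 sites before minimal TATA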); conditions: HeLa Gal4-ERK5 transactivation, 18 h, at 5 µM, stronger effect = higher value
# [6] = MELAS cybrid survival, CellTiter-Glo 48 h, stronger effect = higher value
# [7] = Rieske KO mouse fibroblast survival, CellTiter-Glo 72 h
# Sequence of NAD(+) hydrolase SARM1 (Homo sapiens) (Q6SZW1 whole entry, looked up, the tested form may be a part): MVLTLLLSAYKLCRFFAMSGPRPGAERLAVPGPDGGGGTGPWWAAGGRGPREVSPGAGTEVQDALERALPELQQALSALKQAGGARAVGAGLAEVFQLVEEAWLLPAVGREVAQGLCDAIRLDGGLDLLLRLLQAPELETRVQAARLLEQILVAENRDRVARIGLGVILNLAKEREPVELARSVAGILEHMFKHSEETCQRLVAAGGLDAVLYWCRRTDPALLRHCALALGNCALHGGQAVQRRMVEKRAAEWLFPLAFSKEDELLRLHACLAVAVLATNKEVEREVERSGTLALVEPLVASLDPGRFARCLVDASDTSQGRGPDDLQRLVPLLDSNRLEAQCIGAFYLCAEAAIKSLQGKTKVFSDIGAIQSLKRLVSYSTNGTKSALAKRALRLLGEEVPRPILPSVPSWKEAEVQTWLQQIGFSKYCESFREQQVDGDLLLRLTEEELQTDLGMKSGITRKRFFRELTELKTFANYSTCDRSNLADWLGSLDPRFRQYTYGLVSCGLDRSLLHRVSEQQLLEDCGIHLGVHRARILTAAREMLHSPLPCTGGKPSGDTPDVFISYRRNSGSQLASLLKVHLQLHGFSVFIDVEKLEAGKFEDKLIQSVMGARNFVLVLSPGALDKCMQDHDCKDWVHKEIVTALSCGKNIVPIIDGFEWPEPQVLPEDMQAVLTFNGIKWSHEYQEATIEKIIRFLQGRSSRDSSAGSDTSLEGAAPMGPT
# Sequence of Mitogen-activated protein kinase 7 (Homo sapiens) (Q13164 whole entry, looked up, the tested form may be a part): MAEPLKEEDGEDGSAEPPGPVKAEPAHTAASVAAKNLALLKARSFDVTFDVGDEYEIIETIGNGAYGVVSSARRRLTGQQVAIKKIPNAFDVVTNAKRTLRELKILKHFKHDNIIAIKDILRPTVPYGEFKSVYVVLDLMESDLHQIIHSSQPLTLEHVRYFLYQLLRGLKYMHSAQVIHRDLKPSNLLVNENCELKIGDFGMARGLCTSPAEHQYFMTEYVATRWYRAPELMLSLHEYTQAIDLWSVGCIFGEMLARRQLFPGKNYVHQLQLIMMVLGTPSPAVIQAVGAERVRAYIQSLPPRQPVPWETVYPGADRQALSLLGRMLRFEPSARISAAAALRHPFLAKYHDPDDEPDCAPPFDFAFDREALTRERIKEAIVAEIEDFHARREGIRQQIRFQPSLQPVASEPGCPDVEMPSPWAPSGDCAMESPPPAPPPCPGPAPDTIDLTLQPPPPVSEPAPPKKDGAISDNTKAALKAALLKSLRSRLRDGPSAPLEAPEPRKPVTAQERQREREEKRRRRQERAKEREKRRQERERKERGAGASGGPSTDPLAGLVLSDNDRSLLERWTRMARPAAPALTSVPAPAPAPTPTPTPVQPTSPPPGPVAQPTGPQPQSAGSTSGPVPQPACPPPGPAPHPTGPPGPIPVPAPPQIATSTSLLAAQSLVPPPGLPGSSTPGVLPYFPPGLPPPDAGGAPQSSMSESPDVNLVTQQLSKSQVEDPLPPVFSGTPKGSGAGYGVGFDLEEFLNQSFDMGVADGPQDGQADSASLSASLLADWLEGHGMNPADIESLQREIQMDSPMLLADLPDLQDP
structure (smiles),measurement,setting,value
CNCC(O)c1ccc(O)c(O)c1 (centres undefined),outcome,[1],inactive
same,z-score,[2],-1.02 (inactive) and -0.655 (inactive)
O=C1[C@H]2CCCC[C@H]2C(=O)N1CCCCN1CCN(c2nsc3ccccc23)CC1,z-score,[3]; [6],1.02 (inactive)
same,z-score,[3]; [7],0.693
O=C1CC2(CCCC2)CC(=O)N1CCCCN1CCN(c2ncccn2)CC1,outcome,[1],inactive
same,z-score,[3]; [6],0.0234 (inactive) and -0.506 (inactive) and -2.15 (inactive)
same,z-score,[3]; [7],-3.18 and -0.781 and 0.669
same,remaining NAD,[4],10 nM (inactive)
same,luciferase signal,[5],112 AU (inactive)
COCCc1ccc(OCC(O)CNC(C)C)cc1 (centres undefined),outcome,[1],inactive
same,z-score,[3]; [6],-0.374 (inactive) and 0.559 (inactive) and -0.0156 (inactive)
same,z-score,[3]; [7],-0.175 and -0.344 and -0.724
same,remaining NAD,[4],10 nM (inactive)
same,luciferase signal,[5],40 AU (inactive)
same,z-score,[2],0.4 (inactive) and 0.695 (inactive)
CN(C)CCC(c1ccccc1)c1ccccn1 (centres undefined),outcome,[1],inactive
same,z-score,[3]; [6],0.589 (inactive) and -0.102 (inactive) and 0.319 (inactive)
same,z-score,[3]; [7],-0.594 and -0.285 and 0.31
same,remaining NAD,[4],10 nM (inactive)
same,luciferase signal,[5],44 AU (inactive)
same,z-score,[2],0.62 (inactive) and -0.17 (inactive)
CN(C)C(=O)Nc1ccc(Cl)c(Cl)c1,luciferase signal,[5],260 AU (active)
CN1CCC[C@@H]1CCO[C@](C)(c1ccccc1)c1ccc(Cl)cc1,z-score,[3]; [6],-0.745 (inactive) and -0.186 (inactive)
same,z-score,[3]; [7],0.0285 and -0.556
same,remaining NAD,[4],10 nM (inactive)
same,luciferase signal,[5],32 AU (inactive)
same,z-score,[2],-0.775 (inactive) and -1.7 (inactive)
COc1ccc2cc1Oc1ccc(cc1)C[C@H]1c3c(cc4c(c3Oc3cc5c(cc3OC)CCN(C)[C@@H]5C2)OCO4)CCN1C,remaining NAD,[4],10 nM (inactive)
same,luciferase signal,[5],212 AU (inactive)
CCc1nn(CCCN2CCN(c3cccc(Cl)c3)CC2)c(=O)n1CCOc1ccccc1,z-score,[3]; [6],-0.135 (inactive) and 0.202 (inactive)
same,z-score,[3]; [7],-0.202 and -0.42
same,remaining NAD,[4],10 nM (inactive)
same,z-score,[2],-1.88 (inactive) and -0.63 (inactive) and -2.48 (inactive)
C[C@@H]1C[C@H]2[C@@H]3CCC4=CC(=O)C=C[C@]4(C)[C@@]3(F)[C@@H](O)C[C@]2(C)[C@@]1(O)C(=O)COP(=O)(O)O,remaining NAD,[4],10 nM (inactive)
same,luciferase signal,[5],32 AU (inactive)
Nc1ccc(O)c(C(=O)O)c1,z-score,[3]; [6],-0.293 (inactive) and -0.757 (inactive) and 0.532 (inactive)
same,z-score,[3]; [7],0.059 and -0.214 and -0.391
same,remaining NAD,[4],10 nM (inactive)
same,luciferase signal,[5],48 AU (inactive)
same,z-score,[2],0.62 (inactive) and 0.46 (inactive)
O=C1O[C@H](CO)[C@@H](O)[C@H](O)[C@H]1O,remaining NAD,[4],10 nM (inactive)
same,luciferase signal,[5],16 AU (inactive)
CC(=O)Nc1cccc(O)c1,remaining NAD,[4],10 nM (inactive)
same,luciferase signal,[5],64 AU (inactive)
Cc1ncc([N+](=O)[O-])n1CC(O)CCl (centres undefined),z-score,[3]; [6],-0.127 (inactive) and -0.079 (inactive)
same,z-score,[3]; [7],-0.152 and -0.097
same,remaining NAD,[4],10 nM (inactive)
same,luciferase signal,[5],36 AU (inactive)
same,z-score,[2],0.42 (inactive)
COC(=O)C1=C(C)NC(C)=C(C(=O)OCC(C)C)C1c1ccccc1[N+](=O)[O-] (centres undefined),z-score,[3]; [6],-0.516 (inactive) and 0.43 (inactive) and -1.18 (inactive)
same,z-score,[3]; [7],0.274 and 1.45 and 0.961
same,remaining NAD,[4],10 nM (inactive)
same,luciferase signal,[5],72 AU (inactive)
same,z-score,[2],-1.86 (inactive) and -2 (inactive)
C[C@@H]1C[C@H]2[C@@H]3CCC4=CC(=O)C=C[C@]4(C)[C@@]3(F)[C@@H](O)C[C@]2(C)[C@H]1C(=O)CO,remaining NAD,[4],10 nM (inactive)
same,luciferase signal,[5],32 AU (inactive)
CCCCCCOc1ccccc1C(N)=O,remaining NAD,[4],10 nM (inactive)
same,luciferase signal,[5],48 AU (inactive)
O=C(O)[C@@H](O)[C@H](O)[C@H](O)[C@@H](O)C(=O)O,luciferase signal,[5],52 AU (inactive)
C[C@@H]1CC[C@@]2(OC1)O[C@H]1C[C@H]3[C@@H]4CC[C@H]5C[C@@H](O)CC[C@]5(C)[C@H]4CC(=O)[C@]3(C)[C@H]1[C@@H]2C,luciferase signal,[5],52 AU (inactive)
CC(=O)NCCCCCC(=O)O,remaining NAD,[4],10 nM (inactive)
same,luciferase signal,[5],76 AU (inactive)
COc1ccccc1OCC(O)CO (centres undefined),z-score,[3]; [6],-0.233 (inactive) and 0.795 (inactive) and 1.3e-05 (inactive)
same,z-score,[3]; [7],-0.0145 and 0.521 and -0.435
same,remaining NAD,[4],10 nM (inactive)
same,luciferase signal,[5],160 AU (inactive)
same,z-score,[2],0.37 (inactive)
C[C@]12CCC(=O)C=C1CC[C@@H]1[C@@H]2[C@@H](O)C[C@@]2(C)[C@H]1CC[C@]2(O)C(=O)COP(=O)(O)O,remaining NAD,[4],10 nM (inactive)
same,luciferase signal,[5],72 AU (inactive)
N[C@@H](CCC(=O)N[C@@H](CS)C(=O)NCC(=O)O)C(=O)O,remaining NAD,[4],22 nM (inactive)
same,luciferase signal,[5],68 AU (inactive)
CC(=O)Oc1c(C)c(C)c2c(c1C)CC[C@@](C)(CCC[C@H](C)CCC[C@H](C)CCCC(C)C)O2,remaining NAD,[4],10 nM (inactive)
CC(C)(C)CC(C)(C)c1ccc(O)c(Cc2ccc(Cl)cc2Cl)c1,remaining NAD,[4],10 nM (inactive)
same,luciferase signal,[5],52 AU (inactive)
CCCCCCCCCCCCCCCCCCOCC(O)CO (centres undefined),luciferase signal,[5],152 AU (inactive)
COc1ccc(CN2CCN(C(c3ccc(F)cc3)c3ccc(F)cc3)CC2)c(OC)c1OC,z-score,[3]; [6],-0.49 (inactive) and -0.685 and -0.348 (inactive)
same,z-score,[3]; [7],-0.282 and 2.06 and 1.06
same,remaining NAD,[4],10 nM (inactive)
same,z-score,[2],-1.88 (inactive) and -2.46 (inactive)
O=C1OCCN1/N=C/c1ccc([N+](=O)[O-])o1,remaining NAD,[4],10 nM (inactive)
same,luciferase signal,[5],56 AU (inactive)
Oc1cc(O)c2c(c1)O[C@H](c1ccc(O)c(O)c1)[C@H](O)C2,luciferase signal,[5],20 AU (inactive)
CC(=O)Oc1ccc(C(c2ccc(OC(C)=O)cc2)c2ccccn2)cc1,z-score,[3]; [6],-0.393 (inactive) and -0.251 (inactive) and -0.144 (inactive)
same,z-score,[3]; [7],-0.124 and -0.26 and 0.348
same,remaining NAD,[4],10 nM (inactive)
same,luciferase signal,[5],44 AU (inactive)
same,z-score,[2],-0.6 (inactive)
Nc1ccc(N=Nc2ccccc2)c(N)n1,z-score,[3]; [6],3.05 (active) and 0.049 (inactive) and 2.48 (active)
same,z-score,[3]; [7],0.473 and -0.21 and 1.1
same,remaining NAD,[4],10 nM (inactive)
same,luciferase signal,[5],464 AU (active)
same,z-score,[2],-0.225 (inactive)
CC(=O)NS(=O)(=O)c1ccc(N)cc1,z-score,[3]; [6],-0.241 (inactive) and 0.341 (inactive)
same,z-score,[3]; [7],-0.167 and 0.175
same,remaining NAD,[4],10 nM (inactive)
same,luciferase signal,[5],64 AU (inactive)
same,z-score,[2],-0.2 (inactive)
Clc1ccc2c(c1)CCc1cccnc1C2=C1CCNCC1,z-score,[3]; [6],-0.116 (inactive) and -0.424 (inactive) and -0.172 (inactive)
same,z-score,[3]; [7],-0.231 and 0.543 and -0.35
same,remaining NAD,[4],10 nM (inactive)
same,luciferase signal,[5],32 AU (inactive) and 40 AU (inactive)
same,z-score,[2],-1.23 (inactive) and -1.54 (inactive)
O=c1[nH]cnc2c1ncn2[C@@H]1O[C@H](CO)[C@@H](O)[C@H]1O,remaining NAD,[4],10 nM (inactive)
same,luciferase signal,[5],44 AU (inactive)
O=C(CCCN1CCN(c2ccccn2)CC1)c1ccc(F)cc1,z-score,[3]; [6],-0.275 (inactive) and -0.83 (inactive) and 0.232 (inactive)
same,z-score,[3]; [7],-0.169 and 0.0955 and 0.456
same,remaining NAD,[4],10 nM (inactive)
same,luciferase signal,[5],92 AU (inactive)
same,z-score,[2],-0.625 (inactive)
CCO/C([O-])=N/c1c[n+](N2CCOCC2)no1,z-score,[3]; [6],0.408 (inactive) and -0.37 (inactive)
same,z-score,[3]; [7],0.123 and -0.771
same,remaining NAD,[4],10 nM (inactive)
same,luciferase signal,[5],56 AU (inactive)
same,z-score,[2],0.905 (inactive) and 0.425 (inactive)
CC(=O)OCC(=O)NCCCOc1cccc(CN2CCCCC2)c1,z-score,[3]; [6],-0.52 (inactive) and 0.36 (inactive) and 0.133 (inactive)
same,z-score,[3]; [7],-0.102 and 0.209 and -1.07
same,remaining NAD,[4],10 nM (inactive)
same,z-score,[2],0.45 (inactive) and 0.22 (inactive)
Cc1ccc(C(C)C)cc2c(C)ccc1-2,luciferase signal,[5],128 AU (inactive)
CC(=O)OCC(=O)[C@@]1(O)[C@H](OC(C)=O)C[C@H]2[C@@H]3CCC4=CC(=O)C=C[C@]4(C)[C@@]3(F)[C@@H](O)C[C@@]21C,remaining NAD,[4],10 nM (inactive)
same,luciferase signal,[5],96 AU (inactive)
O=c1[nH]cnc2nc[nH]c12,luciferase signal,[5],60 AU (inactive)
Cc1c(C(=O)O)c(O)cc2c1C(=O)c1c(O)c([C@@H]3O[C@H](CO)[C@@H](O)[C@H](O)[C@H]3O)c(O)c(O)c1C2=O,luciferase signal,[5],52 AU (inactive)
Oc1ccc(Cl)cc1Cc1cc(Cl)ccc1O,remaining NAD,[4],10 nM (inactive)
same,luciferase signal,[5],72 AU (inactive)
COC(=O)[C@@H](N)CS,remaining NAD,[4],10 nM (inactive)
same,luciferase signal,[5],52 AU (inactive)
CC(=O)OCC(=O)[C@H]1CC[C@H]2[C@@H]3CCC4=CC(=O)CC[C@]4(C)[C@H]3CC[C@]12C,remaining NAD,[4],10 nM (inactive)
same,luciferase signal,[5],60 AU (inactive)
CCc1oc2ccccc2c1C(=O)c1cc(Br)c(O)c(Br)c1,z-score,[3]; [6],-0.224 (inactive) and 0.135 (inactive)
same,z-score,[3]; [7],-0.158 and -0.137
same,remaining NAD,[4],10 nM (inactive)
same,luciferase signal,[5],52 AU (inactive)
same,z-score,[2],-1.42 (inactive)
